Experimental data as given in PubChem BioAssay (NCI).
This is part of a sample that, as a whole, favours compounds with a hit. Of some 83,000 tested, about 20% had one in any assay.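 The endpoint reported here, percent growth, reads 100 for growth as untreated, 0 for no net growth and -100 for all cells dead.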 Calls of active or inactive are those of the source. How the source made its calls: active means growth percent below 10; inactive means the rest.

Key:
Experiment in all cases: NCI-60 one-dose screen, 48 h (100 = growth as untreated, 0 = no growth, -100 = all killed)
Conditions in all cases: 10 µM unless noted
[1] = test system: SK-MEL-2 melanoma
[2] = test system: EKVX NSCLC
[3] = test system: SN12C renal
[4] = test system: UO-31 renal
[5] = test system: TK-10 renal
[6] = test system: ACHN renal
[7] = test system: CAKI-1 renal
[8] = test system: A498 renal
[9] = test system: CCRF-CEM leukemia
[10] = test system: MOLT-4 leukemia

Measured: growth

CC(=O)OC[C@]12CC[C@@H](C(=O)/C=C/c3cccnc3)[C@@H]1[C@H]1CC[C@@H]3[C@@]4(C)CC[C@H](OC(C)=O)C(C)(C)[C@@H]4CC[C@@]3(C)[C@]1(C)CC2
inactive: [2] 21.8% | [3] 19% | [4] 12.1% | [5] 38.5% | [7] 12.2%
active: [1] -35.9% | [6] -55.5% | [8] -47.7% | [9] 2.41% | [10] -5.14%

NC(=O)c1c(NC(=O)c2ccc(C(F)(F)F)cc2)sc2c1CCC(=O)C2
inactive: [1] 51.3% | [2] 24.8% | [3] 12.4% | [5] 17% | [8] 89.4%
active: [4] -86.4% | [6] -47.1% | [7] -24.3% | [9] -4.99% | [10] 4.59%

O=C(N/N=C\c1ccc(F)cc1)c1ccc2nc(-c3ccc(Br)cc3)[nH]c2c1
inactive: [1] 83.2% | [2] 53.1% | [3] 29.4% | [4] 55.4% | [5] 42.4% | [6] 12% | [7] 43% | [8] 80.8% | [9] 53.6% | [10] 31.7%

COc1ccc(-c2cnc(NC(=O)CCCCCCNC(=O)C(O)(O)C(F)(F)F)s2)cc1
active: [1] -27.3% | [3] 3.72% | [4] -27.4% | [5] -20.1% | [6] -29.5% | [7] -39.9% | [8] -44.2% | [10] 6.5%
inactive: [2] 19.6% | [9] 18.7%

COc1ccc(-c2c(C(N)=O)c(N)n(Cc3nc4ccccc4[nH]3)c(=O)c2C#N)c(OC)c1
inactive: [1] 99.2% | [2] 95.4% | [3] 101% | [4] 68% | [5] 150% | [6] 96.2% | [7] 78.9% | [8] 102% | [9] 107% | [10] 102%

Clc1ccc2[nH]cc(-c3nn4cc(-c5cccnc5)nc4s3)c2c1
inactive: [1] 101% | [2] 84.1% | [3] 96.6% | [4] 71.6% | [5] 184% | [6] 87.8% | [7] 69.7% | [8] 109% | [9] 84.3% | [10] 94.5%

CC1=C(C)C(=O)C(Nc2ccc3c(c2)OCO3)=C(Br)C1=O
active: [10] -10.2%
inactive: [1] 114% | [2] 76.3% | [3] 102% | [4] 88.1% | [5] 150% | [6] 100% | [7] 95.6% | [8] 95.2% | [9] 11.6%

Cc1ccc(OCc2occc2C(=O)N2CCOCC2)cc1
inactive: [1] 107% | [2] 96.5% | [3] 103% | [4] 90.9% | [5] 97.3% | [6] 111% | [7] 93.7% | [8] 98.1% | [9] 94.5% | [10] 109%

COc1ccccc1N1CCN(C2=C(Cl)C(=O)c3ncccc3C2=O)CC1
inactive: [1] 95.5% | [2] 98.2% | [3] 88.3% | [4] 44.5% | [5] 148% | [6] 45.7% | [7] 63.6% | [8] 115% | [9] 11.5% | [10] 38.3%

O=C(Nc1cccc(Cl)c1)Nc1nc2cc([N+](=O)[O-])ccc2o1
inactive: [1] 45.5% | [2] 27.8% | [3] 35.3% | [4] 59.3% | [5] 94.9% | [6] 47.8% | [7] 62% | [8] 28.3% | [9] 25% | [10] 33.8%

CN1CCN(c2ccc(Nc3nc(NCCCNS(=O)(=O)c4ccc(F)cc4)c4sccc4n3)cc2)CC1
inactive: [1] 107% | [2] 93.5% | [3] 82% | [4] 64.7% | [5] 140% | [6] 70.4% | [7] 67.6% | [8] 128% | [9] 31.1% | [10] 21.6%

C/C(=N\NC(=O)/C=C/CC(=O)O)c1nnn(-c2ccc([N+](=O)[O-])cc2)c1C
inactive: [1] 99.5% | [2] 101% | [3] 101% | [4] 87.8% | [5] 94.1% | [6] 104% | [7] 91.5% | [8] 110% | [9] 109% | [10] 105%

O=c1nc(Nc2ccc([N+](=O)[O-])cc2O)sc2ccccc12
active: [8] -7.49%
inactive: [1] 39.4% | [2] 38% | [3] 34.5% | [4] 35.8% | [5] 82% | [6] 43.5% | [7] 33% | [9] 16.6% | [10] 31.1%
